According to PubChem BioAssay:
Active and inactive are the calls of the source. Unless noted, the rule behind the calls is not given here.

Columns and labels:
[1] = kinase inhibitors against Plasmodium liver-stage infection, cell-based, known kinase inhibitor set, luminescence, hepatoma host viability (AID 624392); conditions: Plasmodium liver stage in hepatoma cells, luciferase luminescence, concentration not given here; liver cell % of control: measured here: host liver cell viability; parasite % of control: stronger effect = lower value;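 note: infected cells incubated roughly two days before readout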
[2] = modulators of glucocorticoid suppression of NF-kB, cell-based, luciferase, IL-1B stimulus, dexamethasone (AID 624486); conditions: NF-kB luciferase reporter, IL-1B + dexamethasone, luminescence; percent of negative control (+Dex): actives lie on both sides, concentration not given here; z-score: measured here: IL-1B alone, no Dex;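 for percent of negative control (+Dex): 100% = mean signal of vehicle control wells on the plate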
[3] = kinase inhibitors altering Pseudomonas killing of worms, whole organism (AID 651566);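 note: tested at 14 µM; sign flipped so higher z means a lower ratio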; conditions: C. elegans killed by P. aeruginosa, survival ratio
[4] = activators of macrophage pro-inflammatory response, cell-based, murine, luminescence (AID 652131); conditions: murine macrophage pro-inflammatory reporter, stronger effect = higher value
[5] = target: Cellular tumor antigen p53 (Homo sapiens) (UniProt P04637); assay: kinase inhibitors altering GFP-p53 stability in HPV16-positive cells, imaging, known kinase inhibitor set, EGFP/DsRed ratio (AID 1053116); conditions: stronger effect = higher value; EGFP object count: measured here: GFP-p53 positive objects count;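 note: cells exposed to compounds for 24 h at 37 °C before reading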
[6] = IRF3 reporter activation in THP-1 macrophages, cell-based, PMA-stimulated THP-1, luminescence (AID 1053176); conditions: PMA-differentiated THP-1, IRF3 reporter luminescence; stronger effect = higher value
[7] = survival rescue of mitochondrial mutant cells in low glucose, primary screen, MELAS cybrids, Rieske KO mouse fibroblasts, CellTiter-Glo (AID 1508586;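 active = mean z-score across replicates of 1.96 or higher in either the MELAS or the Rieske mutant cell line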;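 note: z relative to plate mean and SD of compound and empty wells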)
[8] = MELAS cybrid survival, CellTiter-Glo 48 h, stronger effect = higher value
[9] = Rieske KO mouse fibroblast survival, CellTiter-Glo 72 h

Chain of Cellular tumor antigen p53 (Homo sapiens) (P04637 whole entry, looked up): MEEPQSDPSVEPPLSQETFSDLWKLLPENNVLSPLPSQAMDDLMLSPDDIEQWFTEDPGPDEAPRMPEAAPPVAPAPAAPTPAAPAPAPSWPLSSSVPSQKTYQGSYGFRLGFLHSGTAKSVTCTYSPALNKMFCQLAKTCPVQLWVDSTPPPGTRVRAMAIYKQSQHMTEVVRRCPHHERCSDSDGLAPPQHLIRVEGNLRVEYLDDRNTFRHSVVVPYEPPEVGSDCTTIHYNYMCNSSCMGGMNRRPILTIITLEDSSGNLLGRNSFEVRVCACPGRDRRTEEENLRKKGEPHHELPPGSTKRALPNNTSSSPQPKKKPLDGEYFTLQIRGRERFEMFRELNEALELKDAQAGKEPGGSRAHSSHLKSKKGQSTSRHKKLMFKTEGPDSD

NS(=O)(=O)c1ccc(N=Nc2c(O)[nH]c3cccc(CCc4ccncc4)c23)cc1
liver cell % of control [1]: 87.4%
parasite % of control [1]: 102% (inactive)
percent of negative control (+Dex) [2]: 92.5% (inactive)
z-score [2]: -0.56
z-score [3]: -0.35 (inactive)
z-score [4]: 4.97 (inactive)
EGFP object count [5]: 4
EGFP/DsRed ratio [5]: 0.0896 (inactive)
fraction signal [6]: -0.003 (inactive)
z-score [7, 8]: -0.234 (inactive)
z-score [7, 9]: -0.178

Cc1ccc(-c2cc3c(NC(=O)C4CC4)ncnc3o2)cc1
liver cell % of control [1]: 108%
parasite % of control [1]: 92.7% (inactive)
percent of negative control (+Dex) [2]: 83.5% (inactive)
z-score [2]: -0.295
z-score [3]: -0.475 (inactive)
z-score [4]: -0.06 (inactive)
EGFP object count [5]: 4.5
EGFP/DsRed ratio [5]: 0.0878 (inactive)
fraction signal [6]: -0.004 (inactive)
z-score [7, 8]: -0.119 (inactive)
z-score [7, 9]: 0.346

CC(C)=Cc1cccc2[nH]c(O)c(N=Nc3ccc(S(N)(=O)=O)cc3)c12
liver cell % of control [1]: 77.9%
parasite % of control [1]: 247% (inactive)
percent of negative control (+Dex) [2]: 109% (inactive)
z-score [2]: 1.89
z-score [3]: -0.155 (inactive)
z-score [4]: 0.183 (inactive)
EGFP object count [5]: 21.5
EGFP/DsRed ratio [5]: 0.593 (inactive)
fraction signal [6]: 0 (inactive)
z-score [7, 8]: 0.633 (inactive)
z-score [7, 9]: 0.0676

CN(c1ccc(NC(=O)Nc2ccc(OC(F)(F)F)cc2)cc1)c1ccnc(Nc2cccc(S(N)(=O)=O)c2)n1
liver cell % of control [1]: 58.3%
parasite % of control [1]: 13.1% (inactive)
percent of negative control (+Dex) [2]: 81.5% (inactive)
z-score [2]: -0.645
z-score [3]: 1.04 (inactive)
z-score [4]: -1.34 (inactive)
EGFP object count [5]: 7.5
EGFP/DsRed ratio [5]: 0.0983 (inactive)
fraction signal [6]: -0.001 (inactive)
z-score [7, 8]: -1.15 (inactive)
z-score [7, 9]: 0.249

Clc1ccc(-c2nn3ncccc3c2-c2ccnc(Nc3ccccc3)n2)cc1
liver cell % of control [1]: 149%
parasite % of control [1]: 29.7% (inactive)
percent of negative control (+Dex) [2]: 84% (inactive)
z-score [2]: -0.705
z-score [3]: 0.79 (inactive)
z-score [4]: 0.464 (inactive)
EGFP object count [5]: 4
EGFP/DsRed ratio [5]: 0.304 (inactive)
fraction signal [6]: -0.004 (inactive)
z-score [7, 8]: 0.298 (inactive)
z-score [7, 9]: -0.499

Nc1nc(-c2ccccn2)c(-c2ccc3ncccc3n2)s1
liver cell % of control [1]: 94.7%
parasite % of control [1]: 101% (inactive)
percent of negative control (+Dex) [2]: 81.5% (inactive)
z-score [2]: -0.74
z-score [3]: 0.265 (inactive)
z-score [4]: 4.39 (inactive)
EGFP object count [5]: 4
EGFP/DsRed ratio [5]: 0.114 (inactive)
fraction signal [6]: -0.01 (inactive)
z-score [7, 8]: -0.0333 (inactive)
z-score [7, 9]: -0.22

Cc1ccc(C(=O)NC2CCC2)cc1-c1ccc(C(=O)NCC2CC2)cc1
liver cell % of control [1]: 104%
parasite % of control [1]: 116% (inactive)
percent of negative control (+Dex) [2]: 98.5% (inactive)
z-score [2]: 1.36
z-score [3]: 0.425 (inactive)
z-score [4]: -0.285 (inactive)
EGFP object count [5]: 2
EGFP/DsRed ratio [5]: 0.0763 (inactive)
fraction signal [6]: -0.002 (inactive)
z-score [7, 8]: -0.173 (inactive)
z-score [7, 9]: -0.404

O=C1Nc2ccc(I)cc2/C1=C\c1cc(Br)c(O)c(Br)c1
liver cell % of control [1]: 86.2%
parasite % of control [1]: 77.5% (inactive)
percent of negative control (+Dex) [2]: 92% (inactive)
z-score [2]: -0.355
z-score [3]: 1.3 (inactive)
z-score [4]: 0.587 (inactive)
EGFP object count [5]: 1
EGFP/DsRed ratio [5]: 0.0402 (inactive)
fraction signal [6]: -0.0105 (inactive)
z-score [7, 8]: 0.405 (inactive)
z-score [7, 9]: -0.253

Fc1ccc(-c2nn3ncccc3c2-c2ccnc(Nc3ccc4c(c3)OCCO4)n2)cc1
liver cell % of control [1]: 90.5%
parasite % of control [1]: 13.9% (inactive)
percent of negative control (+Dex) [2]: 100% (inactive)
z-score [2]: -1.27
z-score [3]: -0.41 (inactive)
z-score [4]: -0.769 (inactive)
EGFP object count [5]: 3
EGFP/DsRed ratio [5]: 0.08 (inactive)
fraction signal [6]: -0.003 (inactive)
z-score [7, 8]: -0.754 (inactive)
z-score [7, 9]: -0.424

CC1=C(C(=O)Nc2ccc3[nH]ncc3c2)C(c2ccc3ccccc3c2)CC(=O)N1 (stereo unspecified)
liver cell % of control [1]: 109%
parasite % of control [1]: 30% (inactive)
percent of negative control (+Dex) [2]: 79% (inactive)
z-score [2]: -1.06
z-score [3]: -0.24 (inactive)
z-score [4]: 0.091 (inactive)
EGFP object count [5]: 3
EGFP/DsRed ratio [5]: 0.432 (inactive)
fraction signal [6]: -0.014 (inactive)
z-score [7, 8]: 0.693 (inactive)
z-score [7, 9]: -0.221

O=C1Nc2ccc(C(=O)c3ccco3)cc2/C1=C/c1cc(Cl)c(O)c(Cl)c1
liver cell % of control [1]: 143%
parasite % of control [1]: 74.2% (inactive)
percent of negative control (+Dex) [2]: 91% (inactive)
z-score [2]: 0.035
z-score [3]: 0.21 (inactive)
z-score [4]: -0.774 (inactive)
EGFP object count [5]: 4.5
EGFP/DsRed ratio [5]: 0.0627 (inactive)
fraction signal [6]: -0.005 (inactive)
z-score [7, 8]: -1.39 (inactive)
z-score [7, 9]: -0.429
